HEK293 cAMP cs: counter-screen for TSHR agonists: cAMP increase in parental HEK293 | Potency, µM (highest dose often 57.1 µM), for inactives: top-dose activation, usual class: activators | 2.5% of 73,000 active | parental HEK293 CNG cAMP sensor, membrane potential fluorescence; note: potency is the fitted concentration of half-maximal effect; % of control where 0% means no effect; nearly all actives have a fitted effect of over 55% in size
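Parental HEK 293 cells stably expressing a cAMP-gated CNG channel were loaded with membrane potential dye containing 100 uM RO 20-1724 for 60 min. Compound added for 30 min; depolarization read as fluorescence intensity at 590 nm.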
TSHR agonist: agonists of human thyroid stimulating hormone receptor; P16473; HEK293-CNG-TSHR cells (CNG channel as cAMP sensor), membrane potential dye, cAMP; Potency, µM (titrated, usually from 57.1 µM), for inactives: top-dose activation, hits mostly activators; 0.48% of 73,000 active; active = well fitted activation curve with a large enough effect in the main read-out, with a control signal flat, not every such curve was filed as active; inconclusive = small, poorly fitted or top-dose-only effect, or a change in a side signal; inactive = no such curve, though single readings can be large or run the other way; % of control where 0% means no effect;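 note: the control signal comes from parental cells without the receptor; potency is the fitted concentration of half-maximal effect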
Target sequence (P16473 whole entry, looked up): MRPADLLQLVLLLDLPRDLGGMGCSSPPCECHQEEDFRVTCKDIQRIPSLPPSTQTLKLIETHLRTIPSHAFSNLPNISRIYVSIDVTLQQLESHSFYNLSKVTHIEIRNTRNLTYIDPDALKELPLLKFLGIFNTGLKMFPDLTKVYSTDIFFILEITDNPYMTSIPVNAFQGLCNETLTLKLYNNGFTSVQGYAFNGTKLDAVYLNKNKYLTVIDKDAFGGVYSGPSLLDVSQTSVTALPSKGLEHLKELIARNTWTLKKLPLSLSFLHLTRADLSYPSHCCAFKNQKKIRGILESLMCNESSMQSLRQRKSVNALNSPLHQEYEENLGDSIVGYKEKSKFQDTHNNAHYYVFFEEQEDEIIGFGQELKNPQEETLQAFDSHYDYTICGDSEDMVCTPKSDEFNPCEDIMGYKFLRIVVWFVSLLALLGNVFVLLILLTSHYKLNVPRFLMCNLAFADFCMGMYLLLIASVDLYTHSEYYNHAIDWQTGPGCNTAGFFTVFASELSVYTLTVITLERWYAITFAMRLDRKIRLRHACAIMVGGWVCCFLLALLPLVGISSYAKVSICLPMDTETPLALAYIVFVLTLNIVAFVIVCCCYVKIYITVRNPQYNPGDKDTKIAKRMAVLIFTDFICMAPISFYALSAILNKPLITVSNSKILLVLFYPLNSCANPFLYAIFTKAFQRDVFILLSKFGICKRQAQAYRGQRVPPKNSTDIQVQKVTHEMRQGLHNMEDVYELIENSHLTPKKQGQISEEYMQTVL
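cAMP rise detected as CNG-channel membrane depolarization by fluorescent dye (emission 590 nm), 30 min after compound, following 60 min dye loading containing 100 uM RO 20-1724 at room temperature. Cells: TSHR/CNG HEK 293, with parental CNG HEK 293 as control.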
HEK293 cAMP cnt: TSHR-independent cAMP elevation, counter-screen; parental HEK293 CNG biosensor, cAMP membrane potential fluorescence; shares compounds with TSHR agonist; activity change, negative = inhibition, % at 32.9 µM; 150 tested, under 10 active
* = called active by the depositor; ? = inconclusive; nt = no result given; [ ] = another dose, or the depositor's remark. Rows were chosen to be rich in hits. Some 2.9% of all compounds tested hit in one or more screens of this group. Unless noted, calls come from the whole dose curve; as a rule, active = well fitted curve in the direction sought with a large enough effect; inconclusive = small, poorly fitted or top-dose-only effect, or another doubt; inactive = no such curve, though single readings can be large; an effect the other way counts as inactive or inconclusive.

SMILES	HEK293 cAMP cs	TSHR agonist	HEK293 cAMP cnt
Nc1cc(CN2C(=O)c3ccccc3C2=O)cc(Cl)c1O	-2%	2%	5[25.6 µM]
O=C(O)[C@@H]1[C@@H](C(=O)NCc2ccccn2)[C@@H]2C=C[C@@H]1O2	-14%[11.4 µM]	3%[11.4 µM]	nt
CCOC(=O)C1C(=O)Nc2nc(C)nn2C1c1ccccc1 (stereo unspecified)	-1%	4µM*	-7
CO[C@H]1COC(=O)[C@H](C)NC(=O)C/C=C\[C@@H](C)[C@@H](NS(=O)(=O)c2ccc(C)cc2)COC(=O)C/C=C\[C@@H]1C	-1%[11.4 µM]	-4%[11.4 µM]	nt
Cc1ccco1	-7%	-2%	nt
CC1(C)CC(=O)C2=C(C1)OC(N)=C(C#N)C2CCc1ccccc1 (stereo unspecified)	28%	20µM*	14
CCOC(=O)N1CCC(NC(=O)c2ccc(CNS(=O)(=O)c3ccc(F)cc3)cc2)CC1	9%	25µM*	8
COCCN(CCOC)C(=O)c1cc2c(=O)n3ccccc3nc2s1	2%	11%	nt
CC(C)OC(=O)c1cc2c(OC[C@@H](O)CNC(C)(C)C)cccc2[nH]1	14%	12%	nt
CN(C)CCNC(=O)c1ccc(Cc2nc3ccccc3[nH]2)cc1	-3%	-2%	nt
O=S(=O)(Nc1ccc(Cl)cc1Cl)c1cc(Cl)ccc1Cl	8%	nt	nt
Oc1ccccc1Cn1c(-c2ccccc2O)nc2ccccc21	-13%	10µM*	-15
CCn1c(=O)c(C(=O)CN2CCCc3ccccc32)c(N)n(Cc2ccccc2)c1=O	-8%	-21%	-17[25.6 µM]
CC(=O)Nc1ccc(S(=O)(=O)N(C)c2ccccc2)cc1	1%	0.79µM*	5
O=c1c(-c2ccc(Cl)cc2)nc2cnc(N3CCNCC3)nc2n1Cc1cccs1	11%	-9%	nt
NC(=O)c1nsc(C(=O)N(CC(=O)NCc2ccc3c(c2)OCO3)C2CCCCC2)c1N	18%	2µM*	9
CN(C)CCO[C@](C)(c1ccccc1)c1ccccn1	5%[25.6 µM]	-2%[25.6 µM]	nt
O=C(c1ccccc1-c1nc(-c2ccc(F)cc2)no1)N1CCCC1	25%	23%	nt
N/N=C1/c2ccccc2N[C@H]1OC(=O)Nc1cccc(Cl)c1	-6%[11.4 µM]	-11%[11.4 µM]	nt
Cn1c(=O)[nH]c(=O)c2c1nc(N1CCCCCC1)n2CCCSc1nc2ccccc2o1	-3%	4%	13[25.6 µM]
Cc1cc(=O)[nH]c(SCCOc2ccc3c(c2)CCC3)n1	11%	nt	25
COC(=O)C1=C(C)OC(N)=C(C#N)C1C1CCCCC1 (stereo unspecified)	25%	13µM*	16
O=C(O)CNC(=O)[C@@H](CS)Cc1ccccc1	8%[25.6 µM]	-2%[25.6 µM]	nt
Cc1cccc(OCC(=O)OCC(=O)c2c(N)n(C)c(=O)n(C)c2=O)c1	0%	13µM*	4
COc1ccccc1C(c1nnnn1Cc1ccccc1)N1CCN(c2nc3ccccc3s2)CC1 (stereo unspecified)	19%	11%	nt
SMILES	HEK293 cAMP cs	TSHR agonist	HEK293 cAMP cnt
N[C@@H](Cc1cccc([N+](=O)[O-])c1)C(=O)O	5%[11.4 µM]	-4%[11.4 µM]	nt
Cc1cc(N2CCCc3ccccc32)n2ncnc2n1	13%	16%	nt
c1ccc2cc(-c3cc(-c4cc(-c5ccc6ccccc6c5)on4)no3)ccc2c1	3%[11.4 µM]	1%[11.4 µM]	nt
COC(=O)/C=C\c1cc(O)ccc1O	-3%	-2%	nt
Brc1ccccc1-c1nnc(CSc2nnnn2-c2ccccc2)o1	21%	-2%[11.4 µM]	nt
Cc1cc(C)c2c(SCc3ccc(Cl)cc3Cl)nc(N)nc2n1	7%[11.4 µM]	8%[11.4 µM]	nt
COc1ccc(-c2noc(-c3ccccc3C(=O)NCc3ccco3)n2)cc1OC	27%	43%	nt
C[C@H]1C[C@H]2[C@H]3CCC4=CC(=O)C=C[C@@]4(C)[C@]3(F)[C@H](O)C[C@]2(C)[C@@]1(O)C(=O)COP(=O)(O)O	-1%[11.4 µM]	-1%[11.4 µM]	nt
COC(=O)C(C(C)=O)C(NC(=O)NCc1ccccc1)c1ccccc1 (stereo unspecified)	6%[11.4 µM]	-3%[11.4 µM]	nt
CCOC(=O)c1ccccc1NC(=O)CSc1nc2ccccc2n1CC(=O)N1CCCC1	20%	24%	nt
COc1ccc(/C=C(\C#N)C(N)=O)c(OC)c1	13%[11.4 µM]	5%[11.4 µM]	nt
CC(=O)NCCNc1nc(-c2ccccc2C)nc2ccccc12	22%	8%	nt
CSc1ncnc2nc[nH]c12	1%	-1%	nt
CCOC(=O)c1c(NC(=O)Cn2nnc3ccccc32)sc2c1CCC(C)C2 (stereo unspecified)	14%	12%	nt
CC[C@H](CN(C)C)C(=O)c1ccco1	3%[11.4 µM]	-3%[11.4 µM]	nt
COCCNC(=O)C(c1ccccc1)N(Cc1cccs1)C(=O)Cn1nnc2ccccc21 (stereo unspecified)	30%	13µM*	7

Screens: PubChem BioAssay, National Center for Advancing Translational Sciences (NCATS)
